Reference: PubChem BioAssay AID2205 (University of Pittsburgh Molecular Library Screening Center, 2009)
The whole screen tested about 200,000 compounds, of which about 1,600 (0.8%) were called active.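 Rule for the calls: active = plate Z-score above 3 for both tubulin-high and condensed-nucleus cell shares, with cell loss under 80%, at 10 µM; inactive = the rest, inconclusive results apart.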 The list comes from a sample in which actives are over-represented; it also holds similar structures and randomly drawn compounds.

Experiment: tubulin staining increase by stabilizing compounds – imaging, high-content imaging, primary screen (AID 2205);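 for % tubulin-high responders: anti alpha tubulin signal scored within the nucleus-defined area of each cell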;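 for toxicity: 0% = mean cell density of plate MIN control wells and 100% = no cells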
Conditions: HeLa tubulin immunostaining HCS, 24 h, at 10 µM; % Hoechst-high responders: measured here: nuclear condensation Hoechst responders, stronger effect = higher value, share of cells brighter than vehicle mean+2SD; % tubulin-high responders: stronger effect = higher value, share of cells brighter than vehicle mean+2SD; toxicity: measured here: cytotoxicity by cell density

Row | Compound | % Hoechst-high responders | % tubulin-high responders | toxicity
1 | Cc1cc(C)c2c(c1)cc(C)c1nnc(SCC(=O)Nc3cc(C)on3)n12 | 18.1% | 40.6% (active) | 66.4%
2 | Cc1ccccc1NCC(=O)N/N=C\c1ccc([N+](=O)[O-])s1 | 2.71% | 2.44% (inactive) | 1.44%
3 | O=[N+]([O-])c1ccc(Sc2n[nH]c(-c3ccco3)n2)nc1 | 1.75% | 2.25% (inactive) | 7.26%
4 | CCC(=O)/C(=C(/O)c1ccccc1)c1nc2ccccc2[nH]1 | 1.47% | 1.53% (inactive) | 1.79%
5 | CCN1/C(=C/c2ccc3ccc(C)cc3[n+]2CC)Sc2ccccc21 | 2.38% | 4.83% (inactive) | 9.09%
6 | COC(=O)c1cc(C(=O)N(Cc2ccccc2)c2ccccn2)cc([N+](=O)[O-])c1 | 2.13% | 3.91% (inactive) | 2.76%
7 | COc1ccc2nc(Nc3nc4ccc(NC(C)=O)cc4s3)sc2c1 | 3.35% | 5.83% (inactive) | 4.23%
8 | CN1C(=O)/C(=C\c2ccc(-c3ccccc3)o2)SC1=S | 1.77% | 6.05% (inactive) | 4.81%
9 | Cc1cc(-c2csc(N)n2)c(C)n1Cc1ccccc1 | 3.06% | 0.459% (inactive) | 7.95%
10 | Cc1[nH]n(-c2ccc(Cl)cc2)c(=O)c1/C=N/n1c(C)nc2ccccc2c1=O | 2.61% | 5.31% (inactive) | 6.25%
11 | Cc1cc(C(=O)OCC(=O)NCc2ccco2)c(C)n1-c1ccccc1 | 31.8% | 24.1% (active) | 57.4%
12 | CCS(=O)(=O)Nc1ccc(C2=NN(C(C)=O)C(c3cccs3)C2)cc1 (stereo unspecified) | 60.7% | 26.1% (active) | 26.6%
13 | CCCCCCCCCCOC(=O)C[N+](C)(C)CC1CCCCC1O (stereo unspecified) | 2.44% | 1.85% (inactive) | 7.67%
14 | CCC(=O)Nc1cccc(NC(=O)c2cccnc2)c1 | 1.83% | 4.1% (inactive) | 8.32%
15 | Nc1ccc(Nc2ccccc2)cc1 | 2.02% | 3.57% (inactive) | 3.51%
16 | O=C(N/N=C/c1coc2ccccc2c1=O)c1cc2ccccc2o1 | 2.07% | 3.76% (inactive) | 5.72%
17 | COc1cccc(C(=O)Nc2ccc(N3CCCC3)cc2)c1 | 30.7% | 25.7% (active) | 50.6%
18 | O=C(NNC(=S)NC(=O)c1cn(-c2ccccc2)nc1-c1ccccc1)c1ccncc1 | 2.91% | 5.93% (inactive) | 6.44%
19 | COC(=O)C1=C(Nc2ccc(C)cc2)C=C(C)C(C(=O)OC)C1c1ccc(F)cc1 (stereo unspecified) | 21.1% | 34.1% (active) | 39.5%

Row | Compound | % Hoechst-high responders | % tubulin-high responders | toxicity
20 | Cc1cc(C)c2c3c(sc2n1)C(c1ccccc1)C(C#N)=C(N)O3 (stereo unspecified) | 7.37% | 12.3% (inactive) | 9.16%
21 | N=C1C(c2nc3ccccc3s2)=C(O)CN1NC(=O)c1ccc([N+](=O)[O-])cc1 | 1.37% | 9.65% (inactive) | 4.7%
22 | CC(C)(C)NC(=O)Cn1cnc2cc([N+](=O)[O-])ccc2c1=O | 1.76% | 5.69% (inactive) | 5.93%
23 | Cc1csc(CN(C)C(=O)CC2C(=O)NCCN2CC(C)(C)C)n1 (stereo unspecified) | 2.16% | 2.8% (inactive) | 7.49%
24 | Cc1ccc(S(=O)(=O)NC(=O)N2CCCC(C)(C)C2)cc1 | 0.922% | 1.38% (inactive) | 2.22%
25 | CN(C)CCCn1c(SCCN2C(=O)c3ccccc3C2=O)nc2ccccc2c1=O | 1.95% | 2.16% (inactive) | 6.21%
26 | COc1ccc(Nc2cc(C)nc(-n3nc(C)cc3C)n2)cc1 | 25.7% | 11.5% (inactive) | 60.4%
27 | COc1cc(/C=C(\C#N)c2nc3c(s2)CC(C)CC3)ccc1O (stereo unspecified) | 2.11% | 1.86% (inactive) | 0.488%
28 | CCC(C)NC(=O)/C=C/c1ccc(S(=O)(=O)NCc2ccco2)cc1 (stereo unspecified) | 1.97% | 1.46% (inactive) | 3.99%
29 | CC(/C=N/NC(=O)c1cc(-c2ccc3ccccc3c2)n[nH]1)=C\c1ccco1 | 24.9% | 18.2% (active) | 26.2%
30 | CCc1ccccc1NC(=O)Cc1cn(C)c2ccccc12 | 1.88% | 2.42% (inactive) | 1.32%
31 | COc1ccc(C(=O)N2CCc3cc(OC)c(OC)cc3C2c2cccc([N+](=O)[O-])c2)cc1 (stereo unspecified) | 33.6% | 45.1% (active) | 30.8%
32 | Cc1ccc(S(=O)(=O)CCC(=O)OCc2ccccc2)cc1 | 1.72% | 4.05% (inactive) | 4.99%
33 | COc1ccc(-n2c(C)nn(CC3CC3)c2=O)cc1 | 1.41% | 0.918% (inactive) | 4.19%
34 | COc1ccc(-c2n[nH]c(C)c2-c2ccc(OC)c(OC)c2)c(O)c1 | 19% | 42.8% (active) | 76%
35 | Cc1ccc(COc2ccc(/C=N/NC(=O)CN3CCCCC3)cc2)cc1 | 2.2% | 1.76% (inactive) | 4.99%
36 | COc1cc2c(cc1O)[C@H](Cc1ccc(Oc3cc(C[C@@H]4NCCc5cc(OC)c(O)cc54)ccc3O)cc1)NCC2 | 2.73% | 2.04% (inactive) | 13.6%
37 | COc1ccccc1OCCNC(=O)c1cc([N+](=O)[O-])cc([N+](=O)[O-])c1 | 1.79% | 2.35% (inactive) | 4.5%
